# In PubChem BioAssay:
# The source made the active and inactive calls. Cut-off read from the data, not from the text of the source, unless noted: active = inhibition above about 80%; inactive = the rest.
# Legend:
# [1] = growth inhibition of RCMB18 medulloblastoma cells, cell-based, cisplatin and BGB IC40 combos (AID 1671462); conditions: stronger effect = higher value;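 note: cells exposed to compound for four days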
# [2] = growth inhibition of CRL1545 osteosarcoma cells, cell-based, cisplatin and BGB IC20 combos (AID 1671464); conditions: stronger effect = higher value;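 note: cells exposed to compound for 96 hours before readout; 0% = vehicle DMSO and 100% = high DMSO killing control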
# [3] = LFS_MB_P medulloblastoma growth inhibition, cell-based, chromothripsis tumors, cisplatin or BGB combos (AID 1671449); conditions: LFS_MB_P medulloblastoma cells;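 note: cells exposed for 96 hours; 0% = vehicle DMSO and 100% = killing by high DMSO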
# [4] = HDN33 neuroblastoma growth inhibition, cell-based, chromothripsis tumors, cisplatin or BGB combos (AID 1671450); conditions: HDN33 neuroblastoma cells, stronger effect = higher value;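 note: cells exposed to compound for four days; 0% = vehicle DMSO and 100% = cell killing by high DMSO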
# [5] = ICB984 medulloblastoma cell growth inhibition, synergistic combos for chromothripsis tumors, cisplatin or BGB combos (AID 1671451; call rule not given here;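 note: cells exposed for 96 hours before readout; 0% = vehicle DMSO and 100% = killing by high DMSO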); conditions: ICB984 medulloblastoma cells, drug combinations, stronger effect = higher value
# [6] = LFS_MB_1R medulloblastoma cell growth inhibition, synergistic combos for chromothripsis tumors, cisplatin or BGB combos (AID 1671452); conditions: LFS_MB_1R medulloblastoma cells, stronger effect = higher value;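 note: cells exposed for 96 hours before readout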
# [7] = HTB85 osteosarcoma cell growth inhibition, synergistic combos for chromothripsis tumors, BGB or cisplatin IC20 combos (AID 1671453); conditions: HTB85 osteosarcoma cells, drug combinations, stronger effect = higher value;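 note: cells exposed for 96 hours before readout; 0% = vehicle DMSO and 100% = high DMSO killing control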
# [8] = CRL2098 osteosarcoma cell growth inhibition, synergistic combos for chromothripsis tumors, BGB or cisplatin IC20 combos (AID 1671454); conditions: CRL2098 osteosarcoma cells, drug combinations, stronger effect = higher value;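 note: cells exposed for 96 h before readout; 0% = vehicle DMSO and 100% = killing by high DMSO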
# [9] = HD-MB03 medulloblastoma cell growth inhibition, synergistic combos for chromothripsis tumors, BGB or cisplatin IC20 combos (AID 1671455; in the data active = inhibition above about 83%;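 note: 0% = vehicle DMSO and 100% = high DMSO as cytotoxic control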); conditions: HD-MB03 medulloblastoma cells, stronger effect = higher value
# [10] = UWB1.289 ovarian carcinoma cell growth inhibition, synergistic combos for chromothripsis tumors, BGB or cisplatin combos (AID 1671456); conditions: UWB1.289 ovarian carcinoma cells, stronger effect = higher value;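 note: cells exposed to compound for four days; 0% = vehicle DMSO and 100% = killing by high DMSO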
# [11] = LFS_MB_2R medulloblastoma cell growth inhibition, synergistic combos for chromothripsis tumors, cisplatin combos (AID 1671457); conditions: LFS_MB_2R medulloblastoma cells, stronger effect = higher value;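 note: cells exposed to compound for four days before readout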
# [12] = MDA-MB-436 breast carcinoma cell growth inhibition, synergistic combos for chromothripsis tumors, BGB or cisplatin combos (AID 1671458; call rule not given here;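 note: cells exposed for 96 hours; 0% = vehicle DMSO and 100% = killing by high DMSO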); conditions: MDA-MB-436 breast carcinoma growth inhibition, drug combinations, stronger effect = higher value
# [13] = UWB1.289_BRCA1 ovarian cancer growth, cell-based, BGB or cisplatin combinations (AID 1671459); conditions: UWB1.289 BRCA1 ovarian carcinoma, drug combinations, stronger effect = higher value
# [14] = human astrocyte viability loss, single and combined drugs, cytotoxicity control for chromothriptic childhood tumor combination screen, cell-based, BGB or cisplatin IC20 combos (AID 1671460); conditions: Human astrocytes, drug combinations, stronger effect = higher value;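 note: cells exposed to compounds for 96 hours before viability readout; 0% = vehicle and 100% = killing control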
# [15] = growth inhibition of BT084 medulloblastoma cells, cell-based, ICGC_MB145, cisplatin and BGB IC40 combos (AID 1671461); conditions: drug combinations, stronger effect = higher value;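 note: cells exposed to drugs for 96 hours; 0% = vehicle DMSO and 100% = high DMSO full killing control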
# [16] = viability rescue of complex I mutant cybrids, primary screen, cell-based, galactose medium, ATP luminescence (AID 1645843;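 active = z-score of at least 1.8 in each of two replicates, scored against plate mean and spread of sample wells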;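 note: positive z means more ATP and so rescue of galactose-driven cybrid death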); conditions: complex I mutant cybrid cells, 72 h, stronger effect = higher value
# [17] = measured here: BGB IC40 combination, at 0.05 µM
# [18] = measured here: combination with cisplatin, at 0.5 µM
# [19] = measured here: with BGB IC20 combination, at 0.5 µM
# [20] = measured here: with cisplatin IC20 combination, at 0.5 µM
# [21] = measured here: combination with BGB IC40, at 0.05 µM
# [22] = measured here: combination with cisplatin, at 5 µM
smiles,measurement,setting,value
Nc1ccccc1NC(=O)c1cnccn1,inhibition,[1]; [17],-24.6%
same,inhibition,[1]; [18],-43.9%
same,inhibition,"[1]; single agent, at 5 µM",21.9%
same,inhibition,[2]; at 0.5 µM,19.6% (inactive)
same,inhibition,[2]; [19],-5.57%
same,inhibition,[2]; [20],31.1%
same,inhibition,"[2]; single agent, at 0.05 µM",-21.9%
same,inhibition,"[2]; single agent, at 5 µM",32.9%
C[C@H](NC(=O)c1ccccc1N=Cc1c(O)ccc2ccccc12)c1ccccc1,inhibition,"[3]; at 0.5 µM, stronger effect = higher value",-32.5% (inactive)
same,inhibition,"[3]; measured here: combination with BGB IC20, at 0.005 µM",-24.4%
same,inhibition,"[3]; measured here: combination with BGB IC40, at 0.005 µM",-29.4%
same,inhibition,[3]; [21],-11%
same,inhibition,"[3]; measured here: combination with cisplatin, at 0.5 µM, stronger effect = higher value",-57.7%
same,inhibition,"[3]; measured here: combination with cisplatin, at 5 µM, stronger effect = higher value",-10%
same,inhibition,"[4]; BGB combo, at 5 µM",-7.69%
same,inhibition,[4]; at 0.5 µM,1.7% (inactive)
same,inhibition,"[4]; cisplatin combo, at 5 µM",-4.45%
same,inhibition,[4]; [19],-2.8%
same,inhibition,[4]; [20],-1.48%
same,inhibition,"[4]; single agent, at 5 µM",7.54%
same,inhibition,"[5]; BGB IC20 combo, at 0.005 µM",1.67%
same,inhibition,"[5]; BGB IC40 combo, at 0.005 µM",-1.06%
same,inhibition,"[5]; BGB IC40 combo, at 0.05 µM",7.65%
same,inhibition,[5]; at 0.5 µM,-7.38% (inactive)
same,inhibition,"[5]; cisplatin combo, at 0.05 µM",3.01%
same,inhibition,"[5]; cisplatin combo, at 0.5 µM",-7.71%
same,inhibition,"[5]; cisplatin combo, at 5 µM",-12.4%
same,inhibition,"[5]; measured here: 5 uM single agent, at 5 µM",5.4%
same,inhibition,[6]; at 0.5 µM,-6.38% (inactive)
same,inhibition,[6]; [21],-9.7%
same,inhibition,[6]; [18],-2.62%
same,inhibition,[6]; [22],12.2%
same,inhibition,[7]; at 0.5 µM,1.08% (inactive)
same,inhibition,"[7]; measured here: with BGB IC20, at 0.5 µM",5.46%
same,inhibition,"[7]; measured here: with BGB IC20, at 5 µM",7.19%
same,inhibition,"[7]; measured here: with cisplatin IC20, at 0.5 µM",-9.86%
same,inhibition,"[7]; measured here: with cisplatin IC20, at 5 µM",-2.37%
same,inhibition,"[7]; single agent, at 5 µM",12.6%
same,inhibition,[8]; at 0.5 µM,5.5% (inactive)
same,inhibition,"[8]; measured here: combination with BGB at IC20, at 0.5 µM",-35.4%
same,inhibition,"[8]; measured here: combination with cisplatin at IC20, at 0.5 µM",58.3%
same,inhibition,[9]; at 0.5 µM,6.83% (inactive)
same,inhibition,"[9]; measured here: combo with BGB at IC20, at 0.5 µM",11.2%
same,inhibition,"[9]; measured here: combo with cisplatin at IC20, at 0.5 µM",5.12%
same,inhibition,[10]; at 0.5 µM,17.4% (inactive)
same,inhibition,"[10]; measured here: inhibition with BGB combination, at 0.05 µM",3.84%
same,inhibition,"[10]; measured here: inhibition with cisplatin combination, at 0.05 µM",5.13%
same,inhibition,[11]; at 0.5 µM,-0.99% (inactive)
same,inhibition,[11]; [18],5.16%
same,inhibition,[11]; [22],4.48%
same,inhibition,[12]; at 0.5 µM,-1.91% (inactive)
same,inhibition,"[12]; measured here: BGB combination, at 0.5 µM",-7.38%
same,inhibition,"[12]; measured here: BGB combination, at 5 µM",-1.84%
same,inhibition,"[12]; measured here: cisplatin combination, at 0.5 µM",-10.5%
same,inhibition,"[12]; measured here: cisplatin combination, at 5 µM",-4.49%
same,inhibition,"[13]; BGB combination, concentration series, at 5 µM",-2.68%
same,inhibition,[13]; at 0.5 µM,1.55% (inactive)
same,inhibition,"[13]; cisplatin combination, concentration series, at 5 µM",4.86%
same,inhibition,[14]; at 0.5 µM,3.33% (inactive)
same,inhibition,"[14]; measured here: combo with BGB IC20, at 0.5 µM",4.85%
same,inhibition,"[14]; measured here: combo with cisplatin IC20, at 0.5 µM",-2.44%
same,inhibition,[15]; at 0.5 µM,-3.76% (inactive)
same,inhibition,"[15]; cisplatin combination, at 0.5 µM",0.659%
same,inhibition,"[15]; cisplatin combination, at 5 µM",-186%
same,inhibition,"[15]; measured here: BGB IC40 combination 0.05 uM, at 0.05 µM",5.69%
same,inhibition,"[15]; single agent, at 5 µM",-0.461%
same,inhibition,[1]; at 0.5 µM,-3.35% (inactive)
same,inhibition,"[1]; cisplatin combo, at 5 µM",-10.8%
same,inhibition,[1]; [17],-9.58%
same,inhibition,[1]; [18],-13.6%
same,inhibition,"[1]; single agent, at 5 µM",3.49%
same,inhibition,[2]; at 0.5 µM,-10.6% (inactive)
same,inhibition,[2]; [19],-16.9%
same,inhibition,[2]; [20],-9.19%
same,inhibition,"[2]; single agent, at 0.05 µM",-20.9%
same,inhibition,"[2]; single agent, at 5 µM",-71%
c1cnn(-c2ccc(N3CCC(N4CCC4)CC3)cc2)c1,z-score,[16],-0.48 (inactive)
CC(C)Cc1noc(C2C3CCC4C(CCC32)C4(Cl)Cl)n1 (centres undefined),z-score,[16],-0.52 (inactive)
CCN1CCC(N2CCCC(CN3CCCC3)C2)CC1 (centres undefined),z-score,[16],-0.48 (inactive)
